Laboratory results reported in PubChem BioAssay.
Calls of active or inactive are those of the source. Unless noted, the rule behind the calls is not given here.

Columns and labels:
[1] = tested on: Wnt5a (protein binding on small-molecule microarray); assay: small molecules binding Wnt5a protein – biophysical, small-molecule microarray, 635/667 nm fluorescence, primary screen (AID 1142); settings: 635 nm fluorescence, higher = more signal;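 note: fluorescence read at 667 nm with signal to noise per printed feature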
[2] = ATP-based viability of Huh7 replicon cells – cell-based, CellTiter-Glo luminescence, basal, 48 h, cytotoxicity control for HCV replication inhibitor project, primary screen (AID 1143); settings: higher = more signal, called active from +8 up or from −8 down;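 note: Huh7 hepatoma cells carrying a hepatitis C replication reporter with no stimulus; test concentration not given here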
[3] = Pseudomonas biofilm growth suppression – PAO1 strain, BacTiter-Glo luminescence, LB-PBS, primary screen (AID 1144); settings: P. aeruginosa PAO1 biofilm, 12 h, higher = more signal
[4] = basal CRE-LacZ reporter activity in PC12 – cell-based, unstimulated, primary screen (AID 1145); settings: no forskolin, luminescence, 4.5 h, higher = more signal, called active from +8 up or from −8 down
[5] = forskolin-driven CRE-LacZ activity in PC12 – cell-based, CRE-LacZ reporter, forskolin-stimulated, primary screen (AID 1146); settings: luminescence, 4.5 h, higher = more signal, called active from +8 up or from −8 down;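 note: PC12 cells with 6xCRE LacZ reporter stimulated by forskolin 10 µM; beta-galactosidase reporter signal reflecting CREB driven transcription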
[6] = target: Streptavidin (Streptomyces avidinii) (UniProt P22629); assay: compounds binding control protein streptavidin – biophysical, small-molecule microarray, 635/667 nm fluorescence, artefact control for SMM compound annotation, primary screen (AID 1147); settings: higher = more signal;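 note: signal reflects streptavidin binding to arrayed compounds as a control protein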
Sequence of Streptavidin (Streptomyces avidinii) (P22629 whole entry, looked up): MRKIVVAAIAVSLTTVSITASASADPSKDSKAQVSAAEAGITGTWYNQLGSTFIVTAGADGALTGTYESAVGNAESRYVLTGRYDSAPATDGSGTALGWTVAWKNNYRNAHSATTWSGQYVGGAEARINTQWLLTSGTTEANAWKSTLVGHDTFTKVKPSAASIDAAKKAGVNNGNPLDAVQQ

[7] = probe aInhba binding on compound microarray – biochemical, small-molecule microarray, 635/667 nm fluorescence, primary screen (AID 1148); settings: higher = more signal;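 note: score merges 667nm spot fluorescence with signal-to-noise for antibody binding to printed compounds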
Torsin-1A (Homo sapiens) [8] = target: Torsin-1A (Homo sapiens) (UniProt O14656); assay: TOR1A wild-type binding on microarray – cell lysate, small-molecule microarray, lysate, 635/667 nm, primary screen (AID 1149); settings: COS7 hTOR1A-WT lysate, 635 nm fluorescence, higher = more signal
Sequence of Torsin-1A (Homo sapiens) (O14656 whole entry, looked up): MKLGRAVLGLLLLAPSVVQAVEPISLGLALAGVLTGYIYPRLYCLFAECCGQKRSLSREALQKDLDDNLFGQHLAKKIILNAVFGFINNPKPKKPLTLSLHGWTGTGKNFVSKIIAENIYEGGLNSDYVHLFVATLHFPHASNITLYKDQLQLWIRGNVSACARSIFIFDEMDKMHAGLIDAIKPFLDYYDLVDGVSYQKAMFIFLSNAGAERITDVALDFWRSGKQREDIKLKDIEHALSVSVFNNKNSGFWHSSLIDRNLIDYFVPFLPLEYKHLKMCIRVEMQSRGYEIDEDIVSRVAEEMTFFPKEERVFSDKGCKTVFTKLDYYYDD

Torsin-1A (Homo sapiens) [9] = target: Torsin-1A (Homo sapiens) (UniProt O14656); assay: torsin A mutant lysate binding on microarrays – cell lysate, small-molecule microarray, COS7 lysate, 635/667 nm fluorescence, primary screen (AID 1150); settings: COS7 hTOR1A mutant lysate, 635 nm fluorescence, higher = more signal;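 note: score pools 667 nm emission and signal to noise measuring lysate protein binding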
[10] = tested on: Sonic hedgehog protein (Shh); assay: Sonic hedgehog microarray binding compounds – biochemical, small-molecule microarray, 635/667 nm fluorescence, primary screen (AID 1151); settings: 635 nm fluorescence, higher = more signal;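 note: Shh protein binding to compounds spotted on small-molecule microarray slides; score combines spot fluorescence intensity with signal-to-noise across triplicate slides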
[11] = optical density shifts of acrAB sulA E. coli – strain DRC41, OD650, 48 h, E. coli filamentation inducer project, primary screen (AID 1152); settings: higher = more signal, called active from +8 up or from −8 down;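 note: E. coli MC1000 strain DRC41 lacking acrAB efflux pump and sulA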
[12] = probe aLefty1 binding on compound microarray – biochemical, small-molecule microarray, 635/667 nm fluorescence, primary screen (AID 1153); settings: higher = more signal;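 note: score merges spot fluorescence with signal-to-noise ratio from the scanned slide images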
[13] = plasmodial surface anion channel blockers, osmotic lysis – cell-based, P. falciparum Indochina, OD700, 1 h, primary screen (AID 1154); settings: P. falciparum Indochina infected RBC osmotic lysis, higher = more signal, called active from +8 up or from −8 down
[14] = plasmodial surface anion channel blockers, osmotic lysis – cell-based, P. falciparum Indochina, OD700, 2 h, primary screen (AID 1155);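 note: lysis reports solute entry through the parasite surface anion channel PSAC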; settings: P. falciparum Indochina infected erythrocytes, higher = more signal, called active from +8 up or from −8 down
[15] = changes in parasitized red cell lysis, either direction – P. falciparum Indochina, OD700, 3 h, PSAC antagonist project, primary screen (AID 1156); settings: P. falciparum-infected erythrocytes, osmotic lysis, higher = more signal, called active from +8 up or from −8 down
[16] = plasmodial surface anion channel blockers, osmotic lysis – cell-based, P. falciparum Indochina, OD700, 18 h, primary screen (AID 1157); settings: P. falciparum Indochina infected erythrocytes, osmotic lysis OD700, 18 h; higher = more signal, called active from +8 up or from −8 down
[17] = S6 kinase pathway phospho-S6 level changes – cell-based, A549, cytoblot, luminescence, serum-stimulated, primary screen (AID 1158); settings: 5 h, higher = more signal;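 note: serum-stimulated A549 lung adenocarcinoma cells; signal is phosphorylated S6 detected by cytoblot immunostaining with HRP secondary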
[18] = target: NADPH oxidase 2 (Homo sapiens) (UniProt P04839); assay: compounds shifting NOX2 Amplex Red fluorescence – cell-based, HEK293-NOX2, PMA-stimulated, NOX inhibitor project, primary screen (AID 1159); settings: 45 min, higher = more signal, called active from +8 up or from −8 down; note: test concentration not given here
Sequence of NADPH oxidase 2 (Homo sapiens) (P04839 whole entry, looked up): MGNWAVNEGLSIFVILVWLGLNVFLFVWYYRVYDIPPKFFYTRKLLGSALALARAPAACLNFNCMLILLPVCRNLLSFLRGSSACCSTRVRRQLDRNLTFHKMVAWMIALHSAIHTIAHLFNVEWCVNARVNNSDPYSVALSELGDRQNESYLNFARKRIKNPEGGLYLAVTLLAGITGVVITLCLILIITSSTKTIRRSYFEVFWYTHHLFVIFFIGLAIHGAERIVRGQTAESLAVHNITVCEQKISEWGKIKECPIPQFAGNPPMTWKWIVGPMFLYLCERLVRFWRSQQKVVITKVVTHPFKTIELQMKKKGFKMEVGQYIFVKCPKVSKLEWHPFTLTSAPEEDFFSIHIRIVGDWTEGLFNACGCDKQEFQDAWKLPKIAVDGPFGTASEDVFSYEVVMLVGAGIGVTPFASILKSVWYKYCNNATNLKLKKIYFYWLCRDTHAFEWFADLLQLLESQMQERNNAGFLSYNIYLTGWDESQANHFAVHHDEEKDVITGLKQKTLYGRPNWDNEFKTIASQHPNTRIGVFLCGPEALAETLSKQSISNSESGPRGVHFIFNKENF

[19] = target: NADPH oxidase 4 (Homo sapiens) (UniProt Q9NPH5); assay: compounds shifting NOX4 Amplex Red fluorescence – cell-based, HEK293-NOX4, tetracycline-induced, NOX inhibitor project, primary screen (AID 1160); settings: HEK293-NOX4, Amplex Red H2O2 fluorescence, 45 min; higher = more signal, called active from +8 up or from −8 down
Sequence of NADPH oxidase 4 (Homo sapiens) (Q9NPH5 whole entry, looked up): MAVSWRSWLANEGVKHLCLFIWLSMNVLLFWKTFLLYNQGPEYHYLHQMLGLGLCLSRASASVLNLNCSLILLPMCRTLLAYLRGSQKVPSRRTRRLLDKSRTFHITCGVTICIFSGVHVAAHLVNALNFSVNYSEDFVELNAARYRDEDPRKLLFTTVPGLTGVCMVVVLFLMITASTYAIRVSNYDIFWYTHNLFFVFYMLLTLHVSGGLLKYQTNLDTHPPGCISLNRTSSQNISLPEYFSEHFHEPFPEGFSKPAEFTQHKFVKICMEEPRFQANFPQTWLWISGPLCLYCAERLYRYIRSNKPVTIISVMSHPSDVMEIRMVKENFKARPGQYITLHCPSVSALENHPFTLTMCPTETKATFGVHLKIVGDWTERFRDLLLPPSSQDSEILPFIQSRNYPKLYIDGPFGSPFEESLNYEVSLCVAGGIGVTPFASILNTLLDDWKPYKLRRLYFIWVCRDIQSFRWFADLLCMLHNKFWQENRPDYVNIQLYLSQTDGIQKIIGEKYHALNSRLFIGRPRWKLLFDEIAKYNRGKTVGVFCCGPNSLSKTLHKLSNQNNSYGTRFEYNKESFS

[20] = target: NADPH oxidase 5 (Homo sapiens) (UniProt Q96PH1); assay: compounds shifting NOX5 Amplex Red fluorescence – cell-based, HEK293-NOX5, NOX inhibitor project, primary screen (AID 1161); settings: HEK293-NOX5, ionomycin, 45 min, higher = more signal
Sequence of NADPH oxidase 5 (Homo sapiens) (Q96PH1 whole entry, looked up): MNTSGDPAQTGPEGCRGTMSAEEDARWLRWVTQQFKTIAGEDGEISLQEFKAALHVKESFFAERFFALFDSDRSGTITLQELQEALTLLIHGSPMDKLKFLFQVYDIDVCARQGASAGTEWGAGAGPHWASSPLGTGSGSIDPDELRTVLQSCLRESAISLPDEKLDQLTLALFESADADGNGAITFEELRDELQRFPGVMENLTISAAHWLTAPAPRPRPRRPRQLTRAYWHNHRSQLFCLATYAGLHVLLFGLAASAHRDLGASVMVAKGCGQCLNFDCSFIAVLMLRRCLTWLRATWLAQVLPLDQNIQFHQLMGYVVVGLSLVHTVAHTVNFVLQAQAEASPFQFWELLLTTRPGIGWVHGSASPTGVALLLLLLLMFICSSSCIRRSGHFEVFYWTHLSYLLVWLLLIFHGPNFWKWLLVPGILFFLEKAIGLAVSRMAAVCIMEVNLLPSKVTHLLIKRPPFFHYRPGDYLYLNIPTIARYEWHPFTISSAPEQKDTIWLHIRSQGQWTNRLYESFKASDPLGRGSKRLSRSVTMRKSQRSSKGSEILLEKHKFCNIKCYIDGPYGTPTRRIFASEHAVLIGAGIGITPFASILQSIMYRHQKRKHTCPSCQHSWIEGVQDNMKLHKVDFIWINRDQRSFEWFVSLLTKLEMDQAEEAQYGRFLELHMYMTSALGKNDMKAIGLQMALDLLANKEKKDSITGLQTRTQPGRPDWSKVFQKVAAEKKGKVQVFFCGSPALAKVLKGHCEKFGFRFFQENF

| Structure (SMILES) | composite z-score [1] | z-score [2] | z-score [3] | z-score [4] | z-score [5] | composite z-score [6] | composite z-score [7] | composite z-score (Torsin-1A (Homo sapiens) [8]) | composite z-score (Torsin-1A (Homo sapiens) [9]) | composite z-score [10] | z-score [11] | composite z-score [12] | z-score [13] | z-score [14] | z-score [15] | z-score [16] | z-score [17] | z-score [18] | z-score [19] | z-score [20] |
| --- | --- | --- | --- | --- | --- | --- | --- | --- | --- | --- | --- | --- | --- | --- | --- | --- | --- | --- | --- | --- |
| C=C(C(=O)CC[C@H](OC(C)=O)c1cccc(OCCO)c1)C(C)C | -0.161 | -3.05 (inactive) | -0.0576 (inactive) | 0.798 (inactive) | 1.04 (inactive) | -0.608 | -0.0719 | -0.34 | -0.241 | 0.144 | 0.667 (inactive) | -0.283 | 2.12 (inactive) | -1.94 (inactive) | 1.7 (inactive) | -1.7 (inactive) | 0.617 | -1.48 (inactive) | -0.481 (inactive) | -1.61 |
| CN(C)CCCCNC(=O)[C@H]1C[C@H]2C(=O)N[C@@H](CCCCN(C)C)C(=O)N2[C@H]1c1cccc(OCCO)c1 | 0.83 | 0.441 (inactive) | 0.251 (inactive) | -1.07 (inactive) | -0.535 (inactive) | 0.329 | -0.305 | 0.68 | 0.86 | 2.08 | 0.357 (inactive) | -0.546 | 0.72 (inactive) | -0.0174 (inactive) | -0.71 (inactive) | -0.0919 (inactive) | -0.518 | 0.731 (inactive) | 0.756 (inactive) | -0.151 |
| C=CCN1C(=O)[C@]2(CC=C)N=C(c3ccc(OCCCO)cc3)O[C@@H]2c2ccccc21 | 0.731 | -4.15 (inactive) | 0.312 (inactive) | 0.796 (inactive) | -0.953 (inactive) | 0.842 | 0.296 | 0.265 | 0.538 | 1.65 | 0.987 (inactive) | 0.544 | 33.2 (active) | 34.2 (active) | 2.64 (inactive) | 10.6 (active) | -0.112 | -1.13 (inactive) | 1.08 (inactive) | 1.09 |
| CCOC(=O)C1=C[C@@H](c2ccccc2)N(S(=O)(=O)c2ccc(C)cc2)[C@H]1c1cccc(Cl)c1 | 0.55 | -3.89 (inactive) | 1.51 (inactive) | 0.182 (inactive) | -0.451 (inactive) | 1.34 | 0.351 | 0.631 | 0.569 | 0.319 | -1.29 (inactive) | 0.409 | 1.57 (inactive) | 1.24 (inactive) | -0.276 (inactive) | 0.805 (inactive) | -0.645 | 0.14 (inactive) | -0.143 (inactive) | 0.0576 |
| O=C1O[C@@H](c2ccccc2)[C@@H](c2ccccc2)N2[C@@H](c3ccccc3OCCO)[C@]3(C(=O)Nc4ccc(C#CCCO)cc43)[C@@H](C(=O)N3CCN(c4ncccn4)CC3)[C@H]12 | 0.174 | -2.33 (inactive) | 0.608 (inactive) | 0.478 (inactive) | 2.99 (inactive) | 0.139 | -0.0448 | -0.566 | 0.224 | -0.105 | 0.255 (inactive) | 0.0927 | 2.58 (inactive) | 1.27 (inactive) | -1.09 (inactive) | 0.418 (inactive) | -0.531 | 1.3 (inactive) | -0.686 (inactive) | 0.272 |
| COc1c(C)cc(-c2cc3c(c(Cc4ccccc4)n2)[Si](C(C)C)(C(C)C)OC3)cc1C | 0.0025 | 0.428 (inactive) | 0.602 (inactive) | -0.0848 (inactive) | -0.47 (inactive) | 0.169 | -0.128 | -0.0914 | -0.105 | 0.513 | -1.01 (inactive) | 0.0004 | 0.613 (inactive) | -0.172 (inactive) | 0.249 (inactive) | 0.189 (inactive) | -0.671 | -0.233 (inactive) | 0.243 (inactive) | 0.152 |
| Cc1ccc(F)cc1S(=O)(=O)N[C@@H]1CCN(Cc2ccc(Oc3ccccc3)cc2)C1 | -0.123 | -4.83 (inactive) | 0.913 (inactive) | 0.677 (inactive) | 0.865 (inactive) | -0.235 | -0.0403 | 0.575 | 0.251 | 1.07 | -12.2 (active) | 0.266 | 7.61 (inactive) | 1.9 (inactive) | 0.701 (inactive) | 1.19 (inactive) | -0.766 | -0.615 (inactive) | -1.08 (inactive) | -1.67 |
| Cc1ccc(S[C@]2(C(=O)NCC(C)C)CC(=O)N(Cc3ccccc3Cl)[C@@H]2c2ccc(CO)cc2I)cc1 | -0.296 | -0.521 (inactive) | -0.505 (inactive) | -0.904 (inactive) | 0.442 (inactive) | -0.942 | -0.176 | -0.276 | -0.682 | 0.196 | -0.455 (inactive) | 0.258 | 3.05 (inactive) | 0.592 (inactive) | 1.24 (inactive) | 0.254 (inactive) | 0.464 | 2.55 (inactive) | -0.402 (inactive) | 1.52 |
